Assay outcomes (PubChem)
ELG1 DNA repair: qHTS screen for small molecules that inhibit ELG1-dependent DNA repair in human embryonic kidney (HEK293T) cells expressing luciferase-tagged ELG1. Potency, µM (doses to about 46.1 µM), for the others: at the top dose activity change, negative = inhibition, actives largely listed as inhibitors. HEK293T ELG1-luciferase reporter, luminescence, 16 h; DNA damage induced by 5-fluorouridine. AID 504467, 2011. 330,000 tested, 2.3% active; also: % is scaled to controls: 0 for no effect and ±100 for the full control effect; nearly all actives have a fitted effect of over 55% in size
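5-Fluorouridine DNA damage + compound/DMSO, 2,000 cells/well, 16 h, 37 °C/5% CO2. ONE-Glo, 30 min RT, luminescence. Readout = decrease in reporter signal.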
Rab9 prom act: qHTS Assay for Rab9 Promoter Activators; Huh7 Rab9 promoter-luciferase reporter, luminescence, 24 h; Potency, µM (top dose mostly 9.22 µM), inactives show at the top dose activation, negative = inhibition, actives largely listed as activators; 320,000 tested, 2.8% active; AID 485297, 2010; also: % of control where 0% means no effect; nearly all actives have a fitted effect of over 60% in size
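Cell-based reporter: Huh7 stable for Rab9 promoter-driven luciferase, plated in reduced-serum medium with 10% FBS at 1500 cells/well, compound-treated 24 h at 37 °C, luminescence read after 10 min reagent.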
FLuc counter: qHTS profiling assay for firefly luciferase inhibitor/activator using purifed enzyme and Km concentrations of substrates (counterscreen for miR-21 project). Luciferin 4-monooxygenase (Photinus pyralis), P08659. purified FLuc, Km substrates, luminescence inhibition. Potency, µM (doses to about 57.5 µM), for inactives: at the highest dose activity change, negative = inhibition, hits mostly inhibitors. 360,000 tested, 6.9% active. AID 588342, 2011;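 also: plate controls were vehicle for no effect and reference inhibitor for full effect; nearly all actives have a fitted effect of over 55% in size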
Target sequence (P08659 whole entry, looked up): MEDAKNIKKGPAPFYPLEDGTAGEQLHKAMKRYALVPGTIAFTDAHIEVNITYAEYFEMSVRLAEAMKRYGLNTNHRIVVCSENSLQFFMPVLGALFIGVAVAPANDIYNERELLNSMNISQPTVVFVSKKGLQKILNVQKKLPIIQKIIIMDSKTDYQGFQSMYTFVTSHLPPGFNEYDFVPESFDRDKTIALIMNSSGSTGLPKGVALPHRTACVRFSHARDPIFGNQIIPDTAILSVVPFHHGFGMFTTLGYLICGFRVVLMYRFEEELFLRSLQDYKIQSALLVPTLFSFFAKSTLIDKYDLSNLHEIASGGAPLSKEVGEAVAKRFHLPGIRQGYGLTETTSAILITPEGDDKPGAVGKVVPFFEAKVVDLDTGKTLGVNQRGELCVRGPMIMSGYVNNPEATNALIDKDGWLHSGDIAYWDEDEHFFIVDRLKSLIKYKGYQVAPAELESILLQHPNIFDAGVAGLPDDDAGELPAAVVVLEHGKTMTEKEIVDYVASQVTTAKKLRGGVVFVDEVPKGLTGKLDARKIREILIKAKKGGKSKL
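Biochemical qHTS of compounds, final roughly 60 µM downward over six points, against 10 nM purified firefly luciferase using Km concentrations of substrates (10 uM D-luciferin, 10 uM ATP) in Tris acetate pH 7.5 buffer; luminescence output.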
NPC1 promoter act: qHTS Assay for NPC1 Promoter Activators; Huh7 NPC1 promoter luciferase reporter, 24 h; Potency, µM (top dose mostly 9.22 µM), inactives show top-dose activation, usual class: activators; 320,000 tested, 2.4% active; AID 485313, 2010; also: % of control where 0% means no effect; nearly all actives have a fitted effect of over 60% in size
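NPC1 promoter–luciferase Huh7 cells; 24 h compound; luminescence.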
SMN2 splice enh: qHTS Assay for Enhancers of SMN2 Splice Variant Expression | HEK293 SMN2-luciferase splicing reporter, luminescence, 30-36 h | Potency, µM (series often up to 46.1 µM), without a hit: top-dose activity change, positive = activation, usual class: activators | 210,000 tested, 2.8% active | AID 1458, 2008; also: % of control where 0% means no effect; nearly all actives have a fitted effect of over 55% in size
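qHTS luciferase splicing reporter: luminescence rises when SMN2 exon 7 is included in transfected HEK293 cells. Compound exposure lasted 30-36 h at 37C, with 4.5 mM final sodium butyrate as control, followed by a ONE-Glo read.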
ELG1 genotox: qHTS screen for small molecules that induce genotoxicity in human embryonic kidney (HEK293T) cells expressing luciferase-tagged ELG1; Potency, µM (doses to about 46 µM), inactives show at the highest dose activity change, positive = activation, hits mostly activators; 330,000 tested, 1.3% active; HEK293T ELG1-luciferase reporter, luminescence, 16 h; AID 504466, 2011; also: % of control where 0% means no effect; nearly all actives have a fitted effect of over 60% in size
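ELG1-luciferase HEK293T cells, 2,000/well; compound pinned in; 16 hr, 37 °C, 5% CO2; ONE-Glo, 30 min RT; luminescence on CCD imager.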
* = called active by the depositor; ? = inconclusive; . = not tested or not shown; [ ] = another dose, or the depositor's remark. An excerpt weighted towards active compounds, which were near 9.4% of everything screened. Calls follow the shape of the dose curve; as a rule, active = well fitted curve in the direction sought with a large enough effect; inconclusive = small, poorly fitted or top-dose-only effect, or another doubt; inactive = no such curve, though single readings can be large; an effect the other way counts as inactive or inconclusive. Potency is read from the fitted curve at half-maximal effect.

SMILES	ELG1 DNA repair	Rab9 prom act	FLuc counter	NPC1 promoter act	SMN2 splice enh	ELG1 genotox
CC(C)c1cnc2c(c1SCC(=O)N1CCCCC1)c(=O)n(C)c(=O)n2C	.	.	-1.2%	.	.	.
C[C@H]1COC(=O)[C@H](NC(=O)OCC2c3ccccc3-c3ccccc32)C/C=C\C[C@H](CC(=O)N(CCO)Cc2ccccc2)C(=O)N1	25.9µM*	.	.	.	.	-7.5%
Cn1nc(-c2ccc(Cl)cc2)c2cc(C(=O)NCC3CCCO3)sc21 (stereo unspecified)	16.4µM*	-0.4%	-2.2%	-11.9%	7.4%	-6.3%
COc1ccc(CCNC(=O)CCc2cn(Cc3ccc(C)cc3)c3ccccc23)c(OC)c1OC	.	.	-9.1%	.	.	.
CN(C)S(=O)(=O)c1cccc(NC(=S)N/N=C/C2CC=CCC2)c1 (stereo unspecified)	2.7%	-2.5%	?	-1.4%	6.3%	-0.3%
Cc1cc(Nc2ccc(Br)cc2)nc(C)n1	.	.	21.3µM*	.	.	.
COc1ccccc1CN(Cc1nc2ccccc2c(=O)[nH]1)S(=O)(=O)c1ccc(C)cc1	23.1µM*	-2.2%	0.1%	-0.3%	-4.6%	-16.9%
Cc1ccccc1N1CCN(CC(=O)Nc2ccccc2C(=O)NC2CC2)CC1	20.6µM*	-6.7%	.	-2.1%	.	-10.8%
CC1(C)Oc2ccc3ccc(=O)oc3c2-c2cn[nH]c21	?	-3.8%	1.9%	-2.1%	14.1µM*	?
COC(=O)c1ccc(NC(=O)CC2C(=O)N(c3cccc(OC)c3)C(=O)N2Cc2ccco2)cc1 (stereo unspecified)	.	.	-12.6%	.	.	.
O=C(Nc1cccc(F)c1)c1ccc(-c2ccccc2)s1	.	.	2.13µM*	.	15.7%	.
O=C(C[n+]1cc(-c2ccccc2)n2c1CCCCC2)c1ccc(Br)cc1	?	-10.1%	-2.4%	-0.7%	-16.6%	-12.1%
Cc1ccc(NC(=O)c2ccc(-c3ccccc3)s2)cc1	.	.	-15.0%	.	5.2%	.
COc1ccccc1C(=O)NCc1ccc(-c2nc3ccccc3s2)cc1	?	?	6.01µM*	28.3%	-12.3%[1.84 µM]	18.4%
Cc1ccc(CC(=O)Nc2cccc(C)n2)cc1	?	?	?	?	12.6µM*	20.6µM*
CC(=O)c1cccc(NC(=O)c2cc(-n3cnnc3)ccc2Cl)c1	.	.	0.8%	.	-0.3%	.
O=C(Nc1cccc(-c2cn3ccccc3n2)c1)c1cnccn1	?	28.7%	12µM*	24.8%	?	-2.1%
COc1ccc(-c2ccc(SCC(=O)c3ccc(F)cc3)nn2)cc1OC	-28.8%	0.2%	13.5µM*	-6.8%	-17.5%	-4.6%
CC(C)Cc1nc2ccc(N)cc2[nH]1	-4.2%	-6.7%	5.6%	-4.0%	.	3.3%
CC(C)(C)OC(=O)N1CCC(c2c(C(=O)NCc3ccc4c(c3)OCO4)cnn2-c2ccc(F)cc2F)CC1	.	.	4.4%	.	.	.
COCCNC(=O)/C(C#N)=C/c1ccc(SC)cc1	?	-1.5%	19µM*	-4.6%	1.5%	?
Cc1ccc(S(=O)(=O)N2CCOCC2)cc1C(=O)N(Cc1nnc(-c2ccccc2Cl)o1)C1CC1	10.3µM*	-2.8%	-1.3%	-1.1%	.	-15.3%
